The record followed here is the supplement of paper PMC6555819.

Experiment in all cases: PBM binding z-score (relative to random genomic background probes); higher = stronger binding; sequences stand for … in GC…GCGATTGACAGCGTAGAATGAAGG
For experiment [1], the system named is FXR:RXRa (NR concentration 270 nM, RXRa partner concentration 90 nM). In short, it runs like this: (§1)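 Scanned fluorescence from custom Agilent 4×180K protein-binding microarrays was regression-normalized. Binding z-scores use random background probes as reference. Ligand-free nuclear receptor dimers were incubated on the arrays for 1 h and detected with antibodies against each partner (one per run).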

In experiment [2] the test system is LXRa:RXRa (NR concentration 270 nM, RXRa partner concentration 90 nM). A digest of the protocol:
as §1

Experiment [3] deals with LXRa homodimer (NR concentration 270 nM). In short, it runs like this:
as §1

Experiment [4] has as its system LXRb:RXRa (NR concentration 270 nM, RXRa partner concentration 90 nM). A digest of the protocol: as §1
The subject of experiment [5] is LXRb homodimer (NR concentration 270 nM). In short, it runs like this:
as §1

Experiment [6] concerns PPARa:RXRa (NR concentration 270 nM, RXRa partner concentration 90 nM). A digest of the protocol:
as §1

Experiment [7] relates to PPARg:RXRa (NR concentration 180 nM, RXRa partner concentration 90 nM). In short, it runs like this: as §1
Experiment [8] has as its system PPARg:RXRa 270nM:90nM, anti-RXR (NR concentration 270 nM, RXRa partner concentration 90 nM). In short, it runs like this: as §1
For experiment [9], the system named is PPARg:RXRa 30nM:10nM, anti-RXR (NR concentration 30 nM, RXRa partner concentration 10 nM). In short, it runs like this: as §1
For experiment [10], the system named is PPARg:RXRa 90nM:30nM, anti-RXR (NR concentration 90 nM, RXRa partner concentration 30 nM). In short, it runs like this:
as §1

Experiment [11] has as its system PPARg:RXRa DBDmut IVT, anti-RXR (DBD mutation: RXRa K156A/R161A, NR concentration 270 nM, RXRa partner concentration 90 nM). A digest of the protocol: as §1
Experiment [12] concerns PPARg:RXRa IVT, anti-PPARg (NR concentration 270 nM, RXRa partner concentration 90 nM). A digest of the protocol: as §1
Experiment [13] relates to PPARg DBDmut:RXRa IVT, anti-PPARg (DBD mutation: PPARg1 K132A/R137A, NR concentration 270 nM, RXRa partner concentration 90 nM). In short, it runs like this:
as §1

In experiment [14] the test system is PPARg DBDmut IVT, anti-PPARg (DBD mutation: PPARg1 K132A/R137A, NR concentration 270 nM). In short, it runs like this:
as §1

For experiment [15], the system named is PPARg homodimer (NR concentration 180 nM). In short, it runs like this:
as §1

Experiment [16] has as its system PXR:RXRa (NR concentration 270 nM, RXRa partner concentration 90 nM). A digest of the protocol:
as §1

Experiment [17] relates to PXR homodimer (NR concentration 270 nM). A digest of the protocol:
as §1

Experiment [18] relates to RARa:RXR (NR concentration 270 nM, RXRa partner concentration 90 nM). A digest of the protocol: as §1
For experiment [19], the system named is RARa homodimer (NR concentration 270 nM). In short, it runs like this: as §1
The test system of experiment [20] is RARb:RXRa (NR concentration 270 nM, RXRa partner concentration 90 nM). In short, it runs like this:
as §1

CCAGACAGGTGAAAGGTAATTCAGTCTGGTACGC: the PBM binding z-score is 0.605 in [1]; 0.764 in experiment [2]; -0.068 in experiment [3]; 0.645 in experiment [4]; -0.433 in experiment [5]; 3.29 in experiment [6]. The PBM binding z-score in experiment [7] is 5.24; in experiment [8], 5.83; in [9] it was 4.2; in experiment [10], 5.95; in experiment [11], 2.07; in experiment [12], 2.63. The PBM binding z-score in experiment [13] was -0.0152; in [14] it was -0.567; in experiment [15], 1.43; in experiment [16], 0.676; in [17] it was -0.138; in experiment [18], 1.49. In addition, the PBM binding z-score in [19] came out at 0.566; in experiment [20] it was 0.958.
For TCATATTGGTAATACAGGTGAAAGTCGGCATCTA, the PBM binding z-score was found to be 1.28 in experiment [1]; 1.16 in [2]; 0.763 in experiment [3]; 1.2 in experiment [4]; 0.359 in [5]; 1.79 in experiment [6]. The PBM binding z-score in experiment [7] worked out at 1.09; in [8] it was 2.7; in experiment [9], 3.88; in [10] it was 3.11; in [11], 2.7; in experiment [12], 1.89. Further, the PBM binding z-score in experiment [13] was found to be 0.751; in experiment [14], 1.85; in experiment [15], 1.69; in [16] it was 0.947; in experiment [17] it was 0.763; in experiment [18], 1.09. The PBM binding z-score in experiment [19] was 1.43; in [20], 0.496.
For the sequence AGAATGAGGTTATTAAGACCAGGGAATTGCGGTC, the PBM binding z-score in experiment [1] is 1.7; in [2], 1.52; in experiment [3], -0.287; in experiment [4] it was 1.09; in experiment [5], -0.232; in experiment [6] it was 2.8. Further, the PBM binding z-score is 1.57 in [7]; 1.93 in experiment [8]; 0.533 in experiment [9]; 1.05 in experiment [10]; 2.67 in [11]; 2.43 in experiment [12]. Besides, the PBM binding z-score in experiment [13] is 1.16; in experiment [14], 0.232; in [15] it was 0.709; in experiment [16], 1.02; in [17], -0.304; in experiment [18], 1.49. For the same sequence, the results for the PBM binding z-score in experiment [19] and in experiment [20] were -0.0801 and 1.38, respectively.
CGAACTAGGTCAAGAGGTCAAAGTCCGCTTCCCG: the PBM binding z-score came out at 7.13 in experiment [1]; 6.37 in experiment [2]; 6.49 in [3]; 5.6 in experiment [4]; 1.59 in experiment [5]; 6.58 in [6]. Besides, the PBM binding z-score came out at 10.1 in experiment [7]; 7.94 in experiment [8]; 7.44 in [9]; 8.35 in experiment [10]; 8.26 in [11]; 8.1 in experiment [12]. For the same sequence, the PBM binding z-score is 0.974 in [13]; -0.335 in experiment [14]; 5.23 in experiment [15]; 6.23 in experiment [16]; 3.31 in experiment [17]; 7.7 in experiment [18]. The PBM binding z-score in experiment [19] was determined as 2.18; in experiment [20], 5.48.
Regarding TCTTGTGGATCAACAGGAGGTTAAGAAAGATCGA, the PBM binding z-score is 0.0119 in experiment [1]; 1.31 in experiment [2]; -0.115 in experiment [3]; 0.808 in experiment [4]; -0.625 in experiment [5]; 1.19 in experiment [6]. The PBM binding z-score came to 0.00768 in experiment [7]; 1.18 in experiment [8]; 2.49 in experiment [9]; 1.87 in [10]; 1.35 in experiment [11]; 0.812 in [12]. In addition, the PBM binding z-score in experiment [13] is 0.186; in [14], 1.07; in experiment [15], 0.476; in experiment [16] it was 0.621; in [17], -0.304; in experiment [18] it was 0.932. For the same sequence, the PBM binding z-score in experiment [19] is -0.244; in experiment [20], 0.59.
For CCTTACGGGTCACTGACAGGTTAAAGCATTTGGA, the PBM binding z-score in [1] was 5.65; in [2], 4.59; in experiment [3], 0.409; in [4], 3.69; in experiment [5] it was -0.38; in experiment [6], 5.05. Further, the PBM binding z-score was 4.6 in experiment [7]; 4.5 in [8]; 1.97 in experiment [9]; 3.25 in experiment [10]; 3.63 in [11]; 4.02 in experiment [12]. Also, the PBM binding z-score in experiment [13] came out at 0.71; in experiment [14] it was 0.495; in [15] it was 4.09; in experiment [16], 3.98; in experiment [17] it was 0.033; in [18] it was 5.21. The PBM binding z-score in experiment [19] amounted to 0.619; in experiment [20] it was 3.94.
On to CCTACTGGGCCACGAAAGGTCATTGTTTCAGTGA, for which the PBM binding z-score in experiment [1] came to 3.44; in experiment [2], 5.19; in experiment [3], 5.22; in experiment [4], 4.29; in experiment [5] it was 0.43; in experiment [6], 4.61. Moreover, the PBM binding z-score in experiment [7] amounted to 4.26; in experiment [8] it was 4.79; in [9], 1.73; in [10] it was 4.24; in experiment [11], 5.79; in [12] it was 6.05. Besides, the PBM binding z-score in experiment [13] amounted to 1.13; in experiment [14], 0.571; in experiment [15], 3.37; in [16], 5.45; in experiment [17], 2.06; in experiment [18], 5.42. Further, the PBM binding z-score amounted to 0.917 in experiment [19] and 4.06 in experiment [20].
